High-throughput results: PubChem, several laboratories
DTT redox prof: compounds producing H2O2 with reducing agent – biochemical, NIH compound library profiling, artefact control for MLSCN library redox annotation, primary screen; DTT-dependent redox cycling H2O2, phenol red/HRP absorbance; 100% = 100 µM peroxide control, 0% = buffer; activation, % at 10 µM; 200,000 tested, 0.03% active; AID 878;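 active = activation of at least 50% relative to the plate's high and low controls in the primary single-dose screen; inactive = activation below 50%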;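 also: compound incubated with DTT at 0.8 mM final as the reducing agent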
p97 inhibitor: blocks human p97 ATPase activity; recombinant p97 ATPase, Kinase-Glo ATP luminescence, 3 h; inhibition, % at 8 µM; 220,000 tested, 0.42% active; AID 1481; in the data active = inhibition above about 15%;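 also: 0% = DMSO vehicle and 100% = wells lacking enzyme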
Target sequence (P55072 whole entry, looked up): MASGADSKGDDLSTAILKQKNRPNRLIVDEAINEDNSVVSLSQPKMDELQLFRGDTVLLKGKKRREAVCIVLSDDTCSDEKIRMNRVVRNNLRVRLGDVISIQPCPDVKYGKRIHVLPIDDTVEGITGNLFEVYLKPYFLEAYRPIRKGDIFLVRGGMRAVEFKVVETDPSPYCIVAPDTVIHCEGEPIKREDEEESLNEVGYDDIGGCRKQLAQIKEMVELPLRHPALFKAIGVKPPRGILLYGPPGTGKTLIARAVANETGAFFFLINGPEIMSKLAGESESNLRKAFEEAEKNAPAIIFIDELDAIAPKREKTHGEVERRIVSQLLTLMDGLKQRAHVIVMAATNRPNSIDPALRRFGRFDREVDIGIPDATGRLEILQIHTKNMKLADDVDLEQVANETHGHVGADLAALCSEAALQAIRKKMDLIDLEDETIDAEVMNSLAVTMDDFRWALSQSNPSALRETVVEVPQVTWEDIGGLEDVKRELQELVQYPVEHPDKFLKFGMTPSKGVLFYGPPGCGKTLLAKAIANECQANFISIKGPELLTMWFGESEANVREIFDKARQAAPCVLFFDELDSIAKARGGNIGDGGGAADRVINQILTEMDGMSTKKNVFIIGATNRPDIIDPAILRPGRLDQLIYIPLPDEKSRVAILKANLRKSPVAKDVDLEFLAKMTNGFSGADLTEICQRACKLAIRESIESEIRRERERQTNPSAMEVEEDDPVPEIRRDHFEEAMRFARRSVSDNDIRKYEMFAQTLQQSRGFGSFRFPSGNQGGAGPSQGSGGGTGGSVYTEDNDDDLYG
HSV replic up: HSV replication enhancement; 220,000 tested, 0.005% active; HSV replication augmentation in cells, fold increase; maximum fold increase; AID 1956; in the data active = maximum fold increase above about 1.5; tested in PC3 cells
Hsp70 activator: switches on Hsp70 transcription; HeLa Hsp70 promoter luciferase reporter, luminescence; scaled: vehicle 0, proteasome-inhibitor control 100%; activation, % at 10 µM; 200,000 tested, 0.04% active; AID 1203;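 active = activation above the mean across all tested compounds plus 3 SD, cutoff set per campaign, cut at about 5.5% in these data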;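 also: 100% = MG132 at 30 µM as the positive control and 0% = DMSO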
Wee1 stabilizer: blocks degradation of human Wee1 kinase; P30291; HeLa Luc-Wee1K328M stability, luciferase luminescence; 100% = proteasome inhibitor MG132 effect; reporter increase, % at 5 µM; 220,000 tested, 1.2% active; AID 1321;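 active = activation above the mean of all tested compounds plus 3 SD, set per screening run, cut at about 8.8% in these data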;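 also: cells exposed to compound for 20 h before luminescence read; 0% = DMSO alone and 100% = MG132 at 30 µM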
* hit, by the source's call; i = inactive; u = inconclusive; x = not tested or not shown. In the library only some 1.6% were active in any assay of this set; here they are far more common.

SMILES	DTT redox prof	p97 inhibitor	HSV replic up	Hsp70 activator	Wee1 stabilizer
CC(C)n1cc(/C=C2/NC(=O)N(c3cccc(Cl)c3)C2=O)c2ccccc21	-3	-2	i	0	-3
COc1ccc2cc(C(=O)C3CCCN(C(=O)c4csnn4)C3)ccc2c1 (configuration not stated)	-2	-1	i	0	0
Cc1ccc(Cl)c(OCC(=O)Nc2sc(C)c(C)c2C#N)c1	0	1	i	0	8.8*
CC(C)COc1ccc(C(=O)NC(CC(C)C)C(=O)O)cc1 (configuration not stated)	0	0	i	0	-1
Cc1cc(NC(=O)Cc2csc(-c3ccccc3)n2)ccc1Br	0	3	i	0	3
CCOC(=O)N1CCN(C(=O)Cn2cc3c(n2)CCCC3)CC1	0	4	i	0	11*
O=C(CSc1ncn[nH]1)N1CCN(S(=O)(=O)c2ccccc2)CC1	0	3	i	0	11*
O=C(Nc1ccc2c(c1)CCC2)c1c(F)cccc1Cl	-2	-3	i	1	8.9*
COc1ccc(CCNC(=O)C(C(=O)c2ccccc2)n2ccccc2=O)cc1OC (configuration not stated)	0	4	i	0	11*
O=C(NC(=S)NCC1CCCO1)c1ccc(Br)o1 (configuration not stated)	0	1	i	0	1
Cc1cccn2c(CN[C@H]3CCCCNC3=O)c(C(=O)N3CCOCC3)nc12	0	-3	i	0	-1
COc1cc(/C=C2\SC(=Nc3ccc(O)cc3)NC2=O)cc(OC)c1OC	x	4	i	x	-3
Cc1ccc(-c2csc(N/N=C/c3ccco3)n2)c(C)c1	0	-4	i	0	9.6*
COc1ccc(-c2noc(Cc3ccccc3OC)n2)cc1	1	-2	i	0	8.9*
O=C(NCCCN1CCOCC1)c1cc(-c2ccc3c(c2)OCO3)nc2ccccc12	-3	-4	i	0	11*
CC(C)(C)c1ccc(C(CC(=O)O)NC(=O)CSc2ccccc2)cc1 (configuration not stated)	0	1	i	0	0
OCCN(Cc1ccccc1)C(=S)NC1CCCCC1	0	0	i	-1	-2
Cc1cc(N)ccc1N1CCCC1	2	17*	i	0	-2
CSc1nc(C)cc(SCC(=O)Nc2ccccc2)n1	0	-6	i	0	1
O=C(CSc1nccn1-c1ccc(F)cc1)NCc1ccc2c(c1)OCO2	-1	2	i	0	3
CCc1ccccc1N/C(=N\S(=O)(=O)c1ccccc1)C(F)(F)F	-1	0	i	-1	10*
CC1(C)C2CCC1(C)C(OC(=O)C[n+]1ccccc1N)C2 (configuration not stated)	x	5	i	x	0
CC1(C)OC(=O)C(=CNc2ncccn2)C(=O)O1	1	4	i	0	6
CCCN1C=CC(=C/C=C(\C#N)C(=O)OCC)C=C1	2	4	u	0	12*
Cc1ccccc1NS(=O)(=O)c1ccc(N2CCCC2=O)cc1	2	3	i	0	10*
SMILES	DTT redox prof	p97 inhibitor	HSV replic up	Hsp70 activator	Wee1 stabilizer
COc1ccc(S(=O)(=O)N(CC(=O)Nc2cccnc2)c2ccccc2OC)cc1	0	0	i	0	2
CCOC(=O)c1cc(-c2ccccc2)sc1NC(=O)CN1C(=O)NC(CC)(c2ccc(F)cc2)C1=O (configuration not stated)	0	-5	i	0	-3
COc1cc(C=O)c(Cl)cc1OCC(N)=O	0	2	i	0	7
CN(C(=O)c1ccccn1)C1(C(=O)NC2CCCCC2)CCCCC1	0	4	i	0	-2
COc1ccc2c(=O)cc(-c3ccccc3F)oc2c1	x	4	i	x	9.4*
Cc1ccc(N2Cc3ccccc3C2=S)cc1	0	3	i	0	10*
Nc1c(C(=O)NC2CC2)sc2nc3c(c(-c4ccco4)c12)CC/C3=C/c1ccco1	4	28*	i	0	-2
O=C(CN(C(=O)C1CSC(=O)C1)c1cccc(F)c1)NC1CCCC1 (configuration not stated)	-1	-3	i	0	9.2*
CCOC(=O)C1(CCc2ccccc2)CCN(C(=O)c2cccc(C)n2)CC1	-1	0	i	0	11*
Cc1ccccc1OCCCCc1c(C)n[nH]c1C	1	-3	i	0	10*
Cn1c(=O)c2c(nc(N3CCN(c4ccccc4)CC3)n2CCCc2ccccc2)n(C)c1=O	3	1	i	0	-1
COC(=O)c1ccccc1NC(=S)NC(=O)c1ccc2ccccc2c1	0	6	i	-1	-2
Nc1c(C(=O)N/N=C/c2cccnc2)cnn1-c1ccccc1	-1	-2	i	0	9.6*
Cc1ccc2nc(N(CCCN(C)C)C(=O)c3ccco3)sc2c1	-2	2	i	0	10*
COC(=O)c1ccccc1NC(=S)NC(=O)c1cccc2ccccc12	-13	34*	i	0	-1
CCOc1ccc(-c2ccc(SCC)nn2)cc1	0	0	i	0	9.0*
COc1ccc(/C=C2\C(=O)c3ccccc3OC2c2ccccc2)cc1 (configuration not stated)	x	5	i	x	10*
CCn1c(N)nc2c1c(=O)n(C)c(=O)n2C	-2	-2	i	0	-1
O=C(/C=N/NC(=O)c1ccc(Cl)cc1Cl)c1ccccc1	x	-3	i	x	-1
CC(=O)c1ccc2c(c1)C1C=CCC1C(c1ccc(S(=O)(=O)N3CCOCC3)cc1)N2 (configuration not stated)	0	5	i	0	0
Cc1nc(NC(=O)/C=C/c2ccco2)sc1C	-1	-2	i	0	8.9*
COc1ccc(C(=O)NC(C)c2cc(OC)c(OC)cc2Br)cc1 (configuration not stated)	-3	6	i	0	0
CC(=O)Nc1ccccc1/C=C/c1ccc2c(C)ccc(O)c2n1	0	0	i	0	1
CCS(=O)(=O)N1Cc2ccccc2CC1C(=O)Nc1nnc(SCc2ccc(F)cc2)s1 (configuration not stated)	0	-4	i	0	9.1*
Oc1ccc(Nc2nc(-c3ccc(O)cc3)cs2)cc1	1	15*	i	0	0
